Source: PubChem (National Center for Advancing Translational Sciences (NCATS))
uPA surface inh: qHTS for Inhibitors of Cell Surface uPA Generation. Potency, µM (series often up to 38.3 µM), without a hit: top-dose activity change, negative = inhibition, most hits filed as inhibitors. hit rate 0.31% among 330,000. AID 540303, 2011. cell surface uPA generation assay, qHTS; active = well fitted inhibition curve with a large enough effect; inconclusive = small, poorly fitted or top-dose-only effect; inactive = no such curve, though single readings can be large or run the other way; tested in mouse RAW 264.7 cells; also: potency is read from the fitted curve at half-maximal effect; nearly all actives have a fitted effect of over 55% in size
IL-1B inflam inh: qHTS for Inhibitors of Inflammasome Signaling: IL-1-beta AlphaLISA Primary Screen; THP-1 LPS/ATP IL-1B secretion, AlphaLISA, 16 h; active compounds read low; activity change, % at 57.5 µM; hit rate 4.7% among 360,000; in the data active = activity change below about -50%; inconclusive = mostly about -30% to -49%
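THP-1 cells pretreated 1 hr with compounds (up to 57.5 uM final), then stimulated with LPS (250 ng/mL final) plus ATP (1.25 mM final); secreted IL-1B measured by AlphaLISA after 16 hr, decreased signal indicating inhibition.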
HT1080-NT tox: qHTS for induction of synthetic lethality in tumor cells producing 2HG: qHTS for the HT-1080-NT fibrosarcoma cell line | HT-1080-NT fibrosarcoma viability, CellTiter-Glo ATP luminescence, 48 h | Potency, µM (doses to about 46.1 µM), without a hit: at the top dose activity, negative = less viability, actives largely listed as cytotoxic | hit rate 1.6% among 360,000 | AID 686970, 2013;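 also: NT is the 2HG producing partner of a matched IDH1 knockdown line; potency is read from the fitted curve at half-maximal effect; 0% = DMSO-treated cells and -100% = media-only wells without cells; nearly all actives have a fitted effect of over 55% in size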
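Compounds were tested in concentration-response format on HT-1080-NT cells for 48 hours at 37 degrees C. Cell viability came from CellTiter-Glo luminescence; curves were classified by r2, response magnitude and activity.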
TDP1 cell CPT: qHTS for Inhibitors of human tyrosyl-DNA phosphodiesterase 1 (TDP1): qHTS in cells in presence of CPT. chicken DT40 Tdp1-/-;hTDP1 cells + 20 nM CPT, ATP luminescence, 48 h. Potency, µM (titrated, usually from 46.2 µM), without a hit: at the highest dose activity change, negative = growth inhibition, actives largely listed as inhibitors. hit rate 12% among 420,000. AID 686979, 2013; also: potency is read from the fitted curve at half-maximal effect; nearly all actives have a fitted effect of over 55% in size
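Cell growth measured by CellTiter-Glo luminescence after a minimum 48 h, 37 C compound exposure with 20 nM CPT in Tdp1-knockout DT40 cells stably expressing hTDP1, seeded 400/well; qHTS titration format.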
DT40 TDP1 no CPT: qHTS for Inhibitors of human tyrosyl-DNA phosphodiesterase 1 (TDP1): qHTS in cells in absence of CPT; DT40 Tdp1-/- hTDP1 cells, no CPT, ATP luminescence, 48 h; Potency, µM (series often up to 46.2 µM), for inactives: top-dose activity change, negative = growth inhibition, hits mostly inhibitors; hit rate 15% among 420,000; AID 686978, 2013; also: potency is read from the fitted curve at half-maximal effect; nearly all actives have a fitted effect of over 55% in size
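Growth kinetics read by CellTiter-Glo luminescence after ≥48 hr at 37 °C. Cells: DT40 Tdp1-/- stably carrying human TDP1, 400 per well, compound exposure in the absence of CPT (DMSO vehicle).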
HT1080 IDH1KD tx: qHTS for induction of synthetic lethality in tumor cells producing 2HG: qHTS for the HT-1080-IDH1KD cell line | AID 686971, 2013 | Potency, µM (doses to about 46.1 µM), for inactives: top-dose activity, negative = toxicity, usual class: cytotoxic | hit rate 2% among 360,000 | HT-1080 IDH1 knockdown viability, ATP luminescence, 48 h;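 also: potency is read from the fitted curve at half-maximal effect; 0% = DMSO wells and -100% = cell-free medium wells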
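CellTiter-Glo luminescence after 48 h compound exposure at 37 degrees C of IDH1-knockdown HT-1080 cells in 5% FBS RPMI. %Activity scaled between DMSO wells and cell-free media wells, with curves fitted and assigned curve classes.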
* hit, by the source's call; i = inactive; ? = inconclusive; nt = no result given. Hits are enriched below; roughly 19% of the tested compounds scored in any of these assays. Unless noted, calls follow the shape of the dose curve; as a rule, active = well fitted curve in the direction sought with a large enough effect; inconclusive = small, poorly fitted or top-dose-only effect, or another doubt; inactive = no such curve, though single readings can be large; an effect the other way counts as inactive or inconclusive. Unless noted, % is scaled to controls: 0 for no effect and ±100 for the full control effect.

SMILES	uPA surface inh	IL-1B inflam inh	HT1080-NT tox	TDP1 cell CPT	DT40 TDP1 no CPT	HT1080 IDH1KD tx
O=C(NCCN1CCOCC1)c1ccc(NS(=O)(=O)c2ccccc2)cc1	-6%	i	5%	7%	8%	14%
CN(CCCC(=O)N1CCN(c2ncccn2)CC1)S(=O)(=O)c1ccc(F)cc1	6%	5	3%	-17%	?	-2%
COc1ccc2[nH]cc(CCNc3ncncc3-c3ccccc3OC)c2c1	nt	nt	nt	-95%	?	nt
CCOCc1c(C(=O)NCC(c2ccco2)N2CCCC2)oc2ccccc12 (configuration not stated)	11%	14	-8%	23µM*	?	1%
Cc1cccc(C)c1OCc1cc(C(=O)N2CCC(c3ccncc3)CC2)no1	-9%	-68*	?	9.2µM*	5.2µM*	-19%
Cc1cccc(NC(=O)CSc2n[nH]c(-c3ccncc3)n2)c1C	-3%	36	3%	12µM*	-29%	5%
Cc1ccc(NS(=O)(=O)c2ccc3c(c2)CCCN3C(=O)C2CCC2)cc1Cl	nt	nt	nt	?	23µM*	nt
CCCCn1nc(C(=O)Nc2nc3c(s2)CCCC3)c2ccccc2c1=O	-3%	1	9%	?	?	0%
CCOc1ccc(N(CC(=O)Nc2ccccc2Cl)S(C)(=O)=O)cc1	10µM*	2	?	18µM*	26µM*	?
CC1(C(=O)NS(=O)(=O)c2ccc3ccccc3c2)CCN1C(=O)CC1CCCCC1 (configuration not stated)	nt	41	12%	-3%	10%	14%
Cc1ccc(NC(=O)C2CCN(C(=O)c3ccccc3C)CC2)cc1	-3%	22	-2%	1%	-28%	-7%
N#Cc1cccc(NC(=O)C2CCN(c3cnccn3)CC2)c1	nt	nt	nt	-3%	-15%	nt
COc1cccc(CNC(C)(C)CO)c1OCc1ccc(Cl)cc1	-5%	-57*	-12%	-20%	?	-7%
COc1ccc(-c2c(-c3ccc(C#N)cc3)oc(=O)c3cc(OC)c(OC)cc23)cc1	16%	-8	-6%	?	16µM*	14%
Nc1c(C(=O)NCc2ccco2)c2nc3ccccc3nc2n1CCc1ccc(F)cc1	-9%	-116*	?	21µM*	18µM*	?
CCn1c(-c2ccc(N)cc2)nc2ccccc21	1%	-2	1%	2%	2%	2%
CCOc1cccc(CNCCO)c1OCc1ccc(Cl)cc1	2%	-55*	-23%	?	?	-22%
CCN1CCN(Cc2ccc(NC(=O)c3cc(NC(=O)c4cnn(-c5ccccc5)c4N)cc(OC)c3)cc2C(F)(F)F)CC1	-18%	81	?	21µM*	21µM*	18µM*
O=C(c1cccc([N+](=O)[O-])c1)N1CCCN(C(=O)c2cccc([N+](=O)[O-])c2)CC1	5%	0	3%	26%	-12%	16%
Cc1ccc(CNC(=O)CCS(=O)(=O)c2ccc3c(c2)CC(C)N3C(=O)C2CC2)cc1 (configuration not stated)	?	20	-13%	7.3µM*	5.8µM*	-24%
Cc1ccc(CNC(=O)c2nn(C)c3c2CS(=O)(=O)c2ccccc2-3)cc1	-4%	-53*	26%	16µM*	?	3%
CCC(=O)N1CCc2cc(S(=O)(=O)CCC(=O)N3CCN(c4ccc(Cl)cc4)CC3)ccc21	?	-3	-15%	8.2µM*	4.1µM*	-24%
COc1cnc(-c2ccccn2)nc1Sc1c(Cl)cccc1Cl	nt	33	16µM*	0.65µM*	0.92µM*	7.9µM*
CCC(=O)Nc1cccc(NC(=O)CSc2nnc(-c3ccc(NS(C)(=O)=O)cc3)n2CC)c1	3%	-3	2%	1%	20%	0%
Cc1cccc(NC(=O)C2CCN(S(=O)(=O)c3ccc(F)cc3)CC2)c1C	nt	nt	nt	-3%	-17%	nt
SMILES	uPA surface inh	IL-1B inflam inh	HT1080-NT tox	TDP1 cell CPT	DT40 TDP1 no CPT	HT1080 IDH1KD tx
CCOC(=O)C1(CCCc2ccccc2)CCN(C(=O)c2cc(C)nn2CC)CC1	-9%	9	?	18µM*	9.2µM*	-12%
COCCn1c(SCC(=O)NC(=O)NC2CCCC2)nc2ccccc2c1=O	1%	-7	-10%	?	?	-1%
Cc1cccc(C)c1NC(=O)C(Cl)=C(Cl)Cl	-13%	-59*	?	-19%	-14%	?
Cc1ccc(NC(=O)CNC(=O)CN2C(=O)c3ccccc3C2=O)cc1	nt	6	?	1%	-1%	6%
CCOC(=O)N1CCC(NC(=O)CCc2c(C)nc3c(c(C)nn3-c3ccccc3)c2C)CC1	8%	11	-8%	-19%	-5%	-1%
CN(C(=O)C1CCC(CNS(=O)(=O)c2cccc3cccnc23)CC1)C1CCCCC1 (configuration not stated)	1%	-17	-13%	?	15µM*	-20%
CC(NCCS(=O)(=O)c1ccc(Cl)cc1)c1cccc(Cl)c1 (configuration not stated)	3%	-60*	-8%	0%	?	-11%
CCN1CCN(c2ccc(S(=O)(=O)N3CCCCC3)cc2NC(=O)/C=C/c2cccc(OC)c2OC)CC1	-8%	i	-21%	?	16µM*	-5%
C/C(=N\NC(=O)C1CCCN(S(=O)(=O)c2ccccc2)C1)c1ccccn1 (configuration not stated)	-6%	92	?	5.8µM*	3.3µM*	?
COC(=O)c1ccc2c(=O)n(CCCN3CCOCC3)c(=S)[nH]c2c1	1%	26	-1%	1%	1%	?
COc1cc(NC(=O)CSc2ccccc2)c(C(=O)O)cc1OC	-1%	3	0%	-14%	-13%	2%
CC1(C)CN(c2ccccc2)C(=O)[C@H]1CC(=O)Nc1ccccc1	nt	1	20%	-28%	-13%	10%
COC(=O)[C@H]1[C@H]2C[C@@H]3c4[nH]c5ccccc5c4CCN3C[C@H]2C[C@@H](OC(=O)c2cc(OC)c(OC)c(OC)c2)[C@@H]1OC	nt	nt	nt	1.1µM*	15µM*	nt
CCn1ncc(Br)c1C(=O)Nc1ccc(C(C)C)cc1	-1%	-85*	-2%	3%	-21%	-11%
